Laboratory results from PubChem BioAssay (NCATS).
Inconclusive results are not listed. Activity calls are given as the source filed them. Calls follow the shape of the dose curve; as a rule, active = well fitted curve in the direction sought with a large enough effect; inconclusive = small, poorly fitted or top-dose-only effect, or another doubt; inactive = no such curve, though single readings can be large; an effect the other way counts as inactive or inconclusive.

Tests used:
[1] = qHTS of pediatric cancer cell lines to identify multiple opportunities for drug repurposing: Primary screen for TC32 cells (AID 1347089); conditions: TC32 Ewing sarcoma viability, CellTiter-Glo luminescence, 48 h; series mostly up to 45.8 µM; also: nearly all actives have a fitted effect of over 60% in size; also: potency is read from the fitted curve at half-maximal effect
Method in brief: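 Luminescent ATP read-out (CellTiter-Glo) of metabolically active TC32 cells after 48 h exposure. Concentration-response curves came from 11-point (MIPE, 0.78 nM–46 µM) or 8-point (NPC, 0.59 nM–46 µM) primary titrations; follow-up used 11 points.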

[2] = qHTS of pediatric cancer cell lines to identify multiple opportunities for drug repurposing: Primary screen for DAOY cells (AID 1347090); conditions: DAOY medulloblastoma viability, CellTiter-Glo luminescence, 48 h; series mostly up to 46 µM; also: nearly all actives have a fitted effect of over 55% in size; also: potency is read from the fitted curve at half-maximal effect
Method in brief: (§1)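 Eight- or eleven-point concentration series, 48 h treatment at 37 degrees C in growth media; readout CellTiter-Glo luminescence. Potency and efficacy were taken from the concentration-response curves.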

[3] = qHTS of pediatric cancer cell lines to identify multiple opportunities for drug repurposing: Primary screen for SJ-GBM2 cells (AID 1347091); conditions: SJ-GBM2 viability, CellTiter-Glo luminescence, 48 h; series mostly up to 46 µM; also: potency is read from the fitted curve at half-maximal effect
Method in brief: as §1

[4] = qHTS of pediatric cancer cell lines to identify multiple opportunities for drug repurposing: Primary screen for A673 cells (AID 1347092); conditions: A673 Ewing sarcoma viability, CellTiter-Glo ATP luminescence, 48 h; series mostly up to 46 µM; also: nearly all actives have a fitted effect of over 45% in size; also: potency is read from the fitted curve at half-maximal effect
Method in brief: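 Cell viability of A673 measured by CellTiter-Glo ATP luminescence after 48 hours compound exposure. Dilution series spanned 0.78 nM to 46 µM (MIPE, 11-point) or 0.59 nM to 46 µM (NPC, 8-point); bortezomib 2.3 uM positive control.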

[5] = qHTS of pediatric cancer cell lines to identify multiple opportunities for drug repurposing: Primary screen for SK-N-MC cells (AID 1347093); conditions: SK-N-MC viability, CellTiter-Glo luminescence, 48 h; series mostly up to 46 µM; also: potency is read from the fitted curve at half-maximal effect
Method in brief: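 Metabolically active cells were quantified by ATP-dependent luminescence (CellTiter-Glo, 15 min at room temperature) following 48 h treatment. Cells had been plated at 500-1,000 per well and settled for 5 h beforehand.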

[6] = qHTS of pediatric cancer cell lines to identify multiple opportunities for drug repurposing: Primary screen for BT-37 cells (AID 1347094); conditions: BT-37 viability, CellTiter-Glo luminescence, 48 h; series mostly up to 57.3 µM; also: potency is read from the fitted curve at half-maximal effect
Method in brief: (§2)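 Phenotypic viability qHTS, 48 h compound exposure, CellTiter-Glo luminescence read-out; multi-concentration dosing so that potency and efficacy derive directly from the primary screen's curves.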

[7] = qHTS of pediatric cancer cell lines to identify multiple opportunities for drug repurposing: Primary screen for U-2 OS cells (AID 1347096); conditions: U-2 OS viability, CellTiter-Glo luminescence, 48 h; series mostly up to 46 µM; also: nearly all actives have a fitted effect of over 50% in size
Method in brief: (§3)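 Cells (500-1,000/well) in growth media were settled 5 h at 37 degrees C, then given compounds for 48 h. Viability was read as CellTiter-Glo luminescence. Primary runs used MIPE at 11 points (0.78 nM-46 µM) and NPC at 8 points (0.59 nM-46 µM); follow-ups used 11 points.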

[8] = qHTS of pediatric cancer cell lines to identify multiple opportunities for drug repurposing: Primary screen for SK-N-SH cells (AID 1347098); conditions: SK-N-SH viability, CellTiter-Glo luminescence, 48 h; series mostly up to 57 µM; also: nearly all actives have a fitted effect of over 65% in size; also: potency is read from the fitted curve at half-maximal effect
Method in brief: (§4)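 Cells (500-1,000/well) rested 5 h, then received compounds for 48 h; metabolically active cells were measured by CellTiter-Glo luminescence. Final concentrations spanned up to 46 µM (MIPE, 11-point) or 0.59 nM-46 µM (NPC, 8-point) in primary screens, 11-point in follow-ups.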

[9] = qHTS of pediatric cancer cell lines to identify multiple opportunities for drug repurposing: Primary screen for NB1643 cells (AID 1347099); conditions: NB1643 neuroblastoma viability, CellTiter-Glo luminescence, 48 h; series mostly up to 46 µM; also: nearly all actives have a fitted effect of over 50% in size; also: potency is read from the fitted curve at half-maximal effect
Method in brief: as §2

[10] = qHTS of pediatric cancer cell lines to identify multiple opportunities for drug repurposing: Primary screen for LAN-5 cells (AID 1347100); conditions: LAN-5 neuroblastoma viability, CellTiter-Glo luminescence, 48 h; series mostly up to 46 µM; also: potency is read from the fitted curve at half-maximal effect
Method in brief: as §3

[11] = qHTS of pediatric cancer cell lines to identify multiple opportunities for drug repurposing: Primary screen for Rh18 cells (AID 1347102); conditions: Rh18 rhabdomyosarcoma viability, CellTiter-Glo luminescence, 48 h; series mostly up to 46 µM; also: nearly all actives have a fitted effect of over 65% in size; also: potency is read from the fitted curve at half-maximal effect
Method in brief: as §3

[12] = qHTS of pediatric cancer cell lines to identify multiple opportunities for drug repurposing: Primary screen for MG 63 (6-TG R) cells (AID 1347105); conditions: MG 63 (6-TG R) viability, CellTiter-Glo, 48 h; series mostly up to 46 µM; also: nearly all actives have a fitted effect of over 50% in size
Method in brief: as §2

[13] = qHTS of pediatric cancer cell lines to identify multiple opportunities for drug repurposing: Primary screen for NB-EBc1 cells (AID 1347095); conditions: NB-EBc1 neuroblastoma viability, CellTiter-Glo luminescence, 48 h; series mostly up to 46 µM; also: potency is read from the fitted curve at half-maximal effect
Method in brief: as §2

[14] = qHTS of pediatric cancer cell lines to identify multiple opportunities for drug repurposing: Primary screen for Saos-2 cells (AID 1347097); conditions: Saos-2 viability, CellTiter-Glo ATP luminescence, 48 h; series mostly up to 46 µM; also: nearly all actives have a fitted effect of over 40% in size; also: potency is read from the fitted curve at half-maximal effect
Method in brief: as §2

[15] = qHTS of pediatric cancer cell lines to identify multiple opportunities for drug repurposing: Primary screen for BT-12 cells (AID 1347101); conditions: BT-12 viability, CellTiter-Glo luminescence, 48 h; series mostly up to 57.3 µM; also: nearly all actives have a fitted effect of over 25% in size; also: potency is read from the fitted curve at half-maximal effect
Method in brief: as §4

[16] = qHTS of pediatric cancer cell lines to identify multiple opportunities for drug repurposing: Primary screen for OHS-50 cells (AID 1347103); conditions: OHS-50 osteosarcoma viability, CellTiter-Glo luminescence, 48 h; series mostly up to 57.3 µM; also: nearly all actives have a fitted effect of over 40% in size; also: potency is read from the fitted curve at half-maximal effect
Method in brief: as §4

[17] = qHTS of pediatric cancer cell lines to identify multiple opportunities for drug repurposing: Primary screen for RD cells (AID 1347104); conditions: RD rhabdomyosarcoma viability, CellTiter-Glo luminescence, 48 h; series mostly up to 46 µM; also: nearly all actives have a fitted effect of over 55% in size; also: potency is read from the fitted curve at half-maximal effect
Method in brief: as §2

Measured: Potency

O=C(COc1ccc(Cl)cc1)N1CCN(Cc2ccc3c(c2)OCO3)CC1
not listed: [13] | [14] | [15] | [16] | [17]
inactive: all other assays above

O=C1OCCN1/N=C/c1ccc([N+](=O)[O-])o1
not listed: [4] | [8]
inactive: all other assays above

OC[C@H]1O[C@@H](n2cnc3c(=S)nc[nH]c32)[C@H](O)[C@@H]1O
active: [1] 1.67 µM | [2] 0.422 µM | [3] 3.76 µM | [4] 0.266 µM | [5] 18.8 µM | [6] 0.389 µM | [13] 1.33 µM | [14] 15 µM | [9] 0.75 µM | [10] 2.11 µM | [15] 9.78 µM | [16] 0.55 µM
inactive: [11] | [12]

Cc1cc(O)c(C(C)C)cc1Cl
not listed: [14] | [15] | [16]
inactive: all other assays above

C#C[C@]1(O)CC[C@H]2[C@@H]3CCC4=CC(=O)CC[C@@H]4[C@H]3CC[C@@]21C
not listed: [12] | [13] | [14]
inactive: all other assays above

C=C1C[C@H]2[C@@H]3C=C(C)C4=CC(=O)CC[C@]4(C)[C@H]3CC[C@]2(C)[C@@]1(OC(C)=O)C(C)=O
active: [16] 30.9 µM
not listed: [5] | [10] | [15] | [17]
inactive: all other assays above

COc1cc(C=C2CCC/C(=C\c3ccc(O)c(OC)c3)C2=O)ccc1O
active: [1] 0.938 µM | [2] 21.1 µM | [3] 23.7 µM | [4] 0.266 µM | [5] 0.335 µM | [6] 27.6 µM | [14] 23.7 µM | [8] 15.4 µM | [10] 7.5 µM | [15] 11 µM | [16] 19.5 µM | [17] 10.6 µM

CCCCOc1ccc(OCCCN2CCOCC2)cc1
not listed: [10] | [14] | [15] | [16]
inactive: all other assays above

O=C1OC(c2ccc(O)cc2)(c2ccc(O)cc2)c2ccccc21
not listed: [4] | [9] | [12]
inactive: all other assays above

Nc1ccn([C@@H]2O[C@H](CO)[C@@H](O)C2(F)F)c(=O)n1
active: [1] 0.0118 µM | [2] 2.66 µM | [3] 0.473 µM | [4] 0.0042 µM | [5] 0.106 µM | [6] 0.0049 µM | [13] 1.19 µM | [9] 0.0422 µM | [10] 0.075 µM | [16] 11 µM
inactive: [7] | [11] | [17]

c1ccc(CNCCNCc2ccccc2)cc1
not listed: [12] | [14] | [15] | [17]
inactive: all other assays above

CC(=O)O[C@]1(C(C)=O)CC[C@H]2[C@@H]3C[C@H](C)C4=CC(=O)CC[C@]4(C)[C@H]3CC[C@@]21C
active: [5] 33.5 µM | [16] 24.6 µM
not listed: [4] | [8] | [10] | [14] | [15] | [17]
inactive: all other assays above

Cc1nc2n(c(=O)c1CCN1CCC(c3noc4cc(F)ccc34)CC1)CCC[C@H]2O
not listed: [12] | [14] | [15]
inactive: all other assays above

Cc1onc(-c2c(Cl)cccc2Cl)c1C(=O)N[C@@H]1C(=O)N2[C@@H]1SC(C)(C)[C@@H]2C(=O)O
not listed: [14] | [15] | [17]
inactive: all other assays above

OC[C@@H](O)[C@@H](O[C@@H]1O[C@H](CO)[C@H](O)[C@H](O)[C@H]1O)[C@H](O)[C@@H](O)CO
not listed: [5]
inactive: all other assays above

N[C@H](Cc1c[nH]c2ccccc12)C(=O)O
not listed: [14] | [15]
inactive: all other assays above

CN(C)CCOc1ccccc1Cc1ccccc1
not listed: [8] | [12] | [14] | [15] | [16]
inactive: all other assays above

CCCCS(=O)(=O)N[C@@H](Cc1ccc(OCCCCC2CCNCC2)cc1)C(=O)O
not listed: [8] | [12] | [14]
inactive: all other assays above

COc1cc(-c2ccc(=O)[nH]n2)ccc1OC(F)F
not listed: [8] | [12] | [14]
inactive: all other assays above

NCCCC[C@H](N[C@@H](CCc1ccccc1)C(=O)O)C(=O)N1CCC[C@H]1C(=O)O
not listed: [12] | [14] | [15]
inactive: all other assays above

CCCCCCCCCCCCCCNCCO
not listed: [4] | [16] | [17]
inactive: all other assays above

Cc1cc(N)c2cc(NC(=O)Nc3ccc4nc(C)cc(N)c4c3)ccc2n1
not listed: [4] | [8] | [9] | [17]
inactive: all other assays above

C[C@@H](CN(C)C)CN1c2ccccc2Sc2ccccc21
active: [16] 21.9 µM
inactive: [1] | [2] | [3] | [5] | [13] | [7] | [9] | [10] | [12]

CCCCc1nc(Cl)c(CO)n1Cc1ccc(-c2ccccc2-c2nn[nH]n2)cc1
not listed: [5] | [12] | [17]
inactive: all other assays above

O=S1(=O)c2cccc3cccc(c23)N1CCCN1CCN(c2ccc(F)cc2)CC1
not listed: [5] | [8] | [10] | [14] | [16] | [17]
inactive: all other assays above

CC(C)N=C(N)/N=C(\N)Nc1ccc(Cl)cc1
inactive: [1] | [2] | [3] | [6] | [13] | [7] | [9] | [10] | [12]

CN1CCN(CCCN2c3ccccc3Sc3ccc(S(=O)(=O)N(C)C)cc32)CC1
active: [3] 18.8 µM | [8] 15.4 µM | [11] 23.7 µM | [16] 24.6 µM
inactive: [1] | [2] | [13] | [7] | [9]

CC[N+](CC)(CCNC(=O)C(=O)NCC[N+](CC)(CC)Cc1ccccc1Cl)Cc1ccccc1Cl
not listed: [3] | [14] | [17]
inactive: all other assays above

CC(C)(C)NC(=O)[C@@H]1CN(Cc2cccnc2)CCN1C[C@@H](O)C[C@@H](Cc1ccccc1)C(=O)N[C@H]1c2ccccc2C[C@H]1O
not listed: [3] | [12]
inactive: all other assays above

CC[C@@H](CO)NCCN[C@@H](CC)CO
not listed: [3] | [12]
inactive: all other assays above

NC(=O)c1cc[n+](CC2=C(C(=O)[O-])N3C(=O)[C@@H](NC(=O)Cc4cccs4)[C@H]3SC2)cc1
not listed: [3] | [14] | [17]
inactive: all other assays above

C[C@H]1C[C@H]2[C@@H]3CCC4=CC(=O)C=C[C@]4(C)[C@@]3(Cl)[C@@H](O)C[C@]2(C)[C@@]1(O)C(=O)CO
active: [5] 15 µM | [16] 24.6 µM
not listed: [3]
inactive: all other assays above

COc1cc2c(cc1OC)[C@@H]1CC(=O)[C@@H](CC(C)C)CN1CC2
not listed: [3] | [15] | [16]
inactive: all other assays above
